{"source": "the supplement of paper PMC10498489", "note": "Screen size: about 2,300 compounds; about 330 (14%) showed activity. A selection follows. A number with no mark means an inactive call.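 How the source made its calls: active = median modified Z-score above 1.96; inactive = 1.96 or below.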"}
{"system": "HepG2 Srxn1-GFP reporter cells (+30 nM CDDO-Me)", "assay": "Srxn1-GFP intensity median modified Z-score relative to plate median; higher = stronger NRF2 / oxidative stress reporter activation, active = hit call of the paper", "settings": "10 µM; exposure time: 24h", "in_short": "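The modified Z-score of GFP intensity was computed per plate, and the median over replicates is reported. HepG2 Srxn1-GFP BAC reporter cells in three replicate plates were treated for 24 h with compound at 10 μM plus an NRF2 activator at 30 nM (≤0.1% DMSO). Per-cell cytoplasmic GFP came from confocal images, excluding those with under 100 cells, and scaling used 1.4826 × median absolute deviation.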"}
{"smiles": "CC12CCC3c4ccc(O)cc4CC(CCCCCCCCC[S+]([O-])CCCC(F)(F)C(F)(F)F)C3C1CCC2O", "note": "(centres undefined) [euspeclibcmpd1981]", "Srxn1-GFP intensity median modified Z-score": -0.582}
{"smiles": "COC(=O)N=c1[nH]c2ccc(C(=O)c3ccccc3)cc2[nH]1", "note": "[euspeclibcmpd378]", "Srxn1-GFP intensity median modified Z-score": "19.3 (active)"}
{"smiles": "CC(=O)OCC[N+](C)(C)C", "note": "[euspeclibcmpd13]", "Srxn1-GFP intensity median modified Z-score": -0.276}
{"smiles": "Clc1cccc(Cn2cc(-c3cnn(Cc4cccc(Cl)c4)c3)cn2)c1", "Srxn1-GFP intensity median modified Z-score": 1.3}
{"smiles": "CC(=O)OC1CC2C(C)(C)C(O)CCC2(C)C2CCC3(C)C(=CC(=O)OC3c3ccoc3)C12C", "note": "(centres undefined) [euspeclibcmpd1952]", "Srxn1-GFP intensity median modified Z-score": 0.595}
{"smiles": "CNC(C)[C@@H]1CC[C@@H](N)[C@@H](OC2[C@@H](N)C[C@@H](N)[C@H](OC3OC[C@](C)(O)[C@H](NC)[C@H]3O)[C@H]2O)O1", "note": "(some centres undefined) [euspeclibcmpd820]", "Srxn1-GFP intensity median modified Z-score": -0.00227}
{"smiles": "CC(=O)Nc1ccc(OC(=O)c2ccccc2O)cc1", "note": "[euspeclibcmpd1988]", "Srxn1-GFP intensity median modified Z-score": -0.258}
{"smiles": "CC1/C=C/C=C/C=C/C=C/C=C/C=C/C=C/C(OC2O[C@H](C)[C@@H](O)[C@H](N)[C@@H]2O)CC(O)C(C(=O)O)C(O)CC(=O)CC(O)CC(O)CC(O)CC(=O)CCCC(=O)CC(=O)OC1C(C)CC(C)C(O)CC(=O)c1ccc(N)cc1", "note": "(some centres undefined) [euspeclibcmpd648]", "Srxn1-GFP intensity median modified Z-score": 1.22}
{"smiles": "NC(C(=O)NC1C(=O)N2C(C(=O)O)=C(Cl)CSC12)c1ccccc1", "note": "(centres undefined) [euspeclibcmpd343]", "Srxn1-GFP intensity median modified Z-score": -0.608}
{"smiles": "CCCCC(=O)O[C@H]1CCC2C3CCc4cc(O)ccc4C3CC[C@@]21C", "note": "(some centres undefined) [euspeclibcmpd117]", "Srxn1-GFP intensity median modified Z-score": -0.716}
{"smiles": "COc1ccc2c(c1)O[C@H]1c3ccc(OC)cc3OC[C@@H]21", "note": "[euspeclibcmpd1733]", "Srxn1-GFP intensity median modified Z-score": -0.45}
{"smiles": "N=c1[nH]cnc2c1ncn2C1C[C@H](O)[C@@H](CO)O1", "note": "(some centres undefined) [euspeclibcmpd2091]", "Srxn1-GFP intensity median modified Z-score": -0.0836}
{"smiles": "COc1cccc(OC)c1C(=O)NC1C(=O)N2C1SC(C)(C)C2C(=O)O", "note": "(centres undefined) [euspeclibcmpd2201]", "Srxn1-GFP intensity median modified Z-score": 0.364}
{"smiles": "CN1C(=O)OC(C)(C)C1=O", "note": "[euspeclibcmpd801]", "Srxn1-GFP intensity median modified Z-score": -0.117}
{"smiles": "N=C(N)N", "note": "[euspeclibcmpd2417]", "Srxn1-GFP intensity median modified Z-score": -0.496}
{"smiles": "CC(C)(CNC(=O)c1cccc(S(=O)(=O)N2CCNC(=O)C2)c1)N1CCOCC1", "Srxn1-GFP intensity median modified Z-score": 0.976}
{"smiles": "O=C1[O][Bi]([OH])[O]c2ccccc21", "note": "[euspeclibcmpd2458]", "Srxn1-GFP intensity median modified Z-score": 0.155}
{"smiles": "CCCCCCCCCCCCCCCC(=O)O[C@@H]1[C@@H](O)[C@@H](O)[C@H]([C@H](NC(=O)C2C[C@@H](CCC)CN2C)[C@H](C)Cl)O[C@@H]1SC", "note": "(some centres undefined) [euspeclibcmpd1310]", "Srxn1-GFP intensity median modified Z-score": 0.0886}
{"smiles": "CC(C)CCCC(C)C1CCC2C3CC[C@H]4CC(=O)CC[C@]4(C)C3CC[C@]12C", "note": "(some centres undefined) [euspeclibcmpd1405]", "Srxn1-GFP intensity median modified Z-score": -0.338}
{"smiles": "CCCCOC(=O)c1ccc(N)cc1", "note": "[euspeclibcmpd342]", "Srxn1-GFP intensity median modified Z-score": 0.38}
{"smiles": "COc1cc(=NS(=O)(=O)c2ccc(N)cc2)[nH]c(OC)n1", "note": "[euspeclibcmpd399]", "Srxn1-GFP intensity median modified Z-score": -0.451}
{"smiles": "CCN(CC)CCNc1ccc(CO)c2sc3ccccc3c(=O)c12", "note": "[euspeclibcmpd550]", "Srxn1-GFP intensity median modified Z-score": "13.8 (active)"}
{"smiles": "CN1C(C(=O)N=c2cccc[nH]2)C(=O)c2sc(Cl)cc2S1(=O)=O", "note": "(centres undefined) [euspeclibcmpd458]", "Srxn1-GFP intensity median modified Z-score": -0.432}
{"smiles": "Cc1cc(C(C)(C)C)c(O)c(C(C)(C)C)c1", "note": "[euspeclibcmpd1001]", "Srxn1-GFP intensity median modified Z-score": "14.5 (active)"}
{"smiles": "O=C(O)C1CC(=O)C(O)C(O)C1", "note": "(stereo not drawn) [euspeclibcmpd2407]", "Srxn1-GFP intensity median modified Z-score": -0.321}
{"smiles": "Oc1c(Cl)cc(Cl)c(Cl)c1Cc1c(O)c(Cl)cc(Cl)c1Cl", "note": "[euspeclibcmpd146]", "Srxn1-GFP intensity median modified Z-score": "44.1 (active)"}
{"smiles": "N=C(N)N/N=C\\c1c(Cl)cccc1Cl", "note": "[euspeclibcmpd143]", "Srxn1-GFP intensity median modified Z-score": 0.55}
{"smiles": "Cc1ccc(-n2c(C)cc(C(=O)COC(=O)C3CC4C=CC3C4)c2C)cc1C", "note": "(centres undefined)", "Srxn1-GFP intensity median modified Z-score": 0.589}
{"smiles": "Cc1c(Cl)cccc1Nc1ccccc1C(=O)O", "note": "[euspeclibcmpd1068]", "Srxn1-GFP intensity median modified Z-score": "4.04 (active)"}
{"smiles": "O=C1C[C@@H](c2ccc(O)cc2)Oc2cc(O)cc(O)c21", "note": "[euspeclibcmpd1328]", "Srxn1-GFP intensity median modified Z-score": 0.815}
{"smiles": "O=C(O)c1cc(-c2ccccc2)nc2cc(Br)ccc12", "Srxn1-GFP intensity median modified Z-score": 1.37}
{"smiles": "CC12CCC3c4ccc(O)cc4CCC3C1C[C@H](O)[C@@H]2O", "note": "(some centres undefined) [euspeclibcmpd2315]", "Srxn1-GFP intensity median modified Z-score": -0.0343}
{"smiles": "NC1(C(=O)O)CCCC1", "note": "[euspeclibcmpd1759]", "Srxn1-GFP intensity median modified Z-score": -0.415}
{"smiles": "COc1[nH]c(=N)nc2c1ncn2C1OC(CO)C(O)C1O", "note": "(centres undefined) [euspeclibcmpd1835]", "Srxn1-GFP intensity median modified Z-score": -0.349}
